Experimental findings from PubChem BioAssay (NCI) are described below.

“And” between values parts separate entries of the source, which are not always exact repeats. Identical values can stand only once. This is part of a sample that, as a whole, favours compounds with a hit. Of some 83,000 tested, about 20% had one in any assay.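 Growth was measured after 48 h exposure to one concentration of compound in 96-well plates. Values under 10 count as active.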 The source made the active and inactive calls.

Common to all, as to experiment: NCI-60 one-dose screen, 48 h (100 = growth as untreated, 0 = no growth, -100 = all killed)
Test [1] concerns T-47D breast. The settings on record: 10 µM unless noted.
For test [2], the system named is BT-549 breast. The settings on record: 10 µM unless noted.
In test [3] the test system is MDA-MB-435 melanoma. The settings on record: 10 µM unless noted.
For test [4], the system named is SW-620 colon. The settings on record: 10 µM unless noted.
For test [5], the system named is MCF7 breast.
For test [6], the system named is HCT-116 colon. The settings on record: 10 µM unless noted.
In test [7] the test system is HCC-2998 colon. The settings on record: 10 µM unless noted.
In test [8] the test system is KM12 colon. The settings on record: 10 µM unless noted.

In the case of `CC(=O)Nc1cccc2cc(O)ccc12`, the growth in test [1] was 97% (inactive) and 103% (inactive); in test [2], 118% (inactive) and 145% (inactive) and 94.5% (inactive); in test [3], 107% (inactive) and 117% (inactive) and 103% (inactive); in test [4], 104% (inactive) and 92% (inactive) and 98.7% (inactive); in test [5] (10 µM), 99.3% (inactive) and 99.8% (inactive) and 91.6% (inactive); in test [6], 85.9% (inactive) and 103% (inactive) and 91.2% (inactive). The growth in test [7] is 115% (inactive) and 108% (inactive) and 95% (inactive); in test [8] it was 110% (inactive) and 90.7% (inactive) and 103% (inactive).
As for `O=C(/C=C/c1cccc(Cl)c1)c1ccccc1`, the growth in test [1] is 96.8% (inactive) and 88.3% (inactive); in test [2], 98.4% (inactive) and 85.2% (inactive); in test [3], 88.1% (inactive) and 59.8% (inactive); in test [4], 52.8% (inactive) and 39.4% (inactive); in test [5] (10 µM) it was 31.4% (inactive) and 15.7% (inactive); in test [6], 12.3% (inactive) and -17.1% (active). For the same compound, the growth is 92.5% (inactive) in test [7]; 63.2% (inactive) and 30.8% (inactive) in test [8].
As for `CCC(c1cccc(O)c1)C(CC)c1cccc(O)c1` (centres undefined), the growth in test [1] was 53.8% (inactive); in test [2], 66% (inactive); in test [3], -15.9% (active); in test [4] it was 42% (inactive); in test [5] (10 µM), 16.8% (inactive); in test [6], 34.4% (inactive). Moreover, the growth was 67% (inactive) in test [7] and 36.7% (inactive) in test [8].
On to `CCN(CC)CC(C)(C)C(=O)/C=C/c1ccc(Cl)c(Cl)c1`, for which the growth in test [1] was -11.3% (active); in test [2] it was 16.4% (inactive); in test [3], 1.76% (active); in test [4] it was -39.5% (active); in test [5] (10 µM), -13.8% (active); in test [6], -60.6% (active). Besides, the growth is -65.2% (active) in test [7] and -4.49% (active) in test [8].
With `C[n+]1c(/C=C/c2ccc([N+](=O)[O-])cc2)ccc2ccccc21`, the growth in test [1] was 103% (inactive); in test [2] it was 107% (inactive); in test [3], 108% (inactive); in test [4], 97.6% (inactive); in test [5] (10 µM), 96.1% (inactive); in test [6] it was 102% (inactive). Besides, the results for the growth in test [7] and in test [8] were 100% (inactive) and 80.8% (inactive), respectively.
On to `Nc1nc(N)c2c(ccc3c2ccn3Cc2cccc([N+](=O)[O-])c2)n1`, for which the growth in test [1] is -67% (active); in test [2] it was -91.4% (active); in test [3] it was -93.4% (active); in test [4], -91.8% (active); in test [5] (10 µM), -79.2% (active); in test [6] it was -84.9% (active). In addition, the growth in test [7] is -86% (active); in test [8] it was -92.3% (active).
For the compound `CCOC(=O)c1c(C)[nH]c(CO)c1C`, the growth in test [1] is 93.5% (inactive); in test [2], 109% (inactive); in test [3] it was 111% (inactive); in test [4], 109% (inactive); in test [5] (10 µM), 91.6% (inactive); in test [6], 100% (inactive). In addition, the growth in test [7] was 109% (inactive); in test [8], 94.2% (inactive).
As to `COc1ccc2nc3cc(Cl)ccc3c(NCCNc3c4ccc(Cl)cc4nc4ccc(OC)cc34)c2c1`, the growth in test [1] was -64.4% (active); in test [2], -76.6% (active); in test [3], -78.9% (active); in test [4], -50.4% (active); in test [5] (10 µM), -70% (active); in test [6] it was -83.3% (active). For the same compound, the growth was -82.2% (active) in test [7] and -71.8% (active) in test [8].
As for `Cc1ccc(C(=Nc2ccccc2)N=P(c2ccccc2)(c2ccccc2)c2ccccc2)cc1`, the growth is -33.4% (active) in test [1]; -26.9% (active) in test [2]; -76.4% (active) in test [3]; -40.7% (active) in test [4]; -39.7% (active) in test [5] (10 µM); -37.8% (active) in test [6]. Further, the growth is -71.6% (active) in test [7] and -70.9% (active) in test [8].
For the compound `O=C1c2ccccc2C(=O)N1c1ccccc1`, the growth in test [1] was 95.7% (inactive); in test [2], 107% (inactive); in test [3], 98.7% (inactive); in test [4], 109% (inactive); in test [5] (10 µM) it was 96.6% (inactive); in test [6], 105% (inactive). In addition, the growth was 102% (inactive) in test [7] and 107% (inactive) in test [8].
For `O=C(Nc1ccc(F)cc1)ON=C1CCCCC1`, the growth in test [1] was 79% [100 µM] (inactive); in test [2], 106% [100 µM] (inactive); in test [3], 98.1% [100 µM] (inactive); in test [4], 99.8% [100 µM] (inactive); in test [5] (100 µM), 98.2% (inactive); in test [6], 99.2% [100 µM] (inactive). Besides, the growth in test [7] is 106% [100 µM] (inactive); in test [8] it was 92.9% [100 µM] (inactive).
For the compound `Cc1ccc(N=C=C(c2ccccc2)c2ccccc2)cc1`, the growth was 85.7% (inactive) in test [1]; 91.9% (inactive) in test [2]; 79.9% (inactive) in test [3]; 35.8% (inactive) in test [4]; 68.5% (inactive) in test [5] (10 µM); 15.9% (inactive) in test [6]. Also, the growth in test [7] is 101% (inactive); in test [8] it was 95% (inactive).
As to `CCCCCCC(C)c1ccccc1O` (centres undefined) (tested in a mixture with another compound), the growth was 94.8% (inactive) in test [1]; 108% (inactive) in test [2]; 98.7% (inactive) in test [3]; 103% (inactive) in test [4]; 116% (inactive) in test [5] (10 µM); 111% (inactive) in test [6]. Further, the growth was 103% (inactive) in test [7] and 107% (inactive) in test [8].
For `N#CSCc1ccc(CSC#N)c(Cl)c1`, the growth was 68.4% (inactive) in test [1]; 56.5% (inactive) in test [2]; 40.6% (inactive) in test [3]; 25.4% (inactive) in test [4]; 22.7% (inactive) in test [5] (10 µM); 43.6% (inactive) in test [6]. Also, the growth in test [7] was 102% (inactive); in test [8], 69.3% (inactive).
Consider `CNc1ccc2c(c1)c1ccccc1n2C`, for which the growth in test [1] was 91.3% (inactive); in test [2], 106% (inactive); in test [3] it was 115% (inactive); in test [4] it was 111% (inactive); in test [6] it was 107% (inactive); in test [7], 99.4% (inactive). In addition, the growth in test [8] is 104% (inactive).
